From PubChem BioAssay
Only some compounds are listed: those with a hit (about 1.9% of all), similar ones and a draw of the others.
dFosB activator: mouse delta FosB homodimer activation; P13346; purified delta FosB, TAMRA-CDK5 oligo fluorescence polarization; percent of positive-control signal above neutral wells; activation, % at 25 µM; 340,000 tested, 0.99% active; AID 493131;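 active = mean activation above about 17%, with every replicate also reaching it, limit read from the data, passing the limit was not always enough; inconclusive = only one of the two conditions met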
Efa HMGR inh: E. faecalis class II HMG-CoA reductase inhibition. 190,000 tested, 0.41% active. purified E. faecalis HMGR, NADPH absorbance 340 nm kinetic. inhibition, % at 10 µM;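 active = inhibition above a set limit, the median over all tested compounds plus 3 SD, cut at about 9.5% in these data; inconclusive = no clear call, values can overlap the other calls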;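 also: enzyme runs in reverse so mevalonate oxidation gives rising NADPH absorbance; 0% = complete reaction with DMSO and 100% = background rate lacking mevalonate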
14-3-3 Bad inh: disrupts binding of bovine 14-3-3 zeta to phospho-Bad peptide | AID 781 | 220,000 tested, 0.71% active | TR-FRET 14-3-3zeta/Dy647-pBad peptide displacement, 1 h | inhibition, % at 21.7 µM | P63103;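 active = inhibition above about 70%, limit read from the data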;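 also: 0% = full 14-3-3 plus peptide FRET controls and 100% = background without 14-3-3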
p47phox inh: p47phox (human) inhibition. inhibition, % at 24.7 µM. 220,000 tested, 0.53% active. p47phox/p22phox peptide binding, fluorescence polarization, 2 h;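 active = inhibition above about 30%, limit read from the data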;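 also: 0% = p47phox with labelled peptide and 100% = labelled peptide alone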
Target sequence (P14598 whole entry, looked up): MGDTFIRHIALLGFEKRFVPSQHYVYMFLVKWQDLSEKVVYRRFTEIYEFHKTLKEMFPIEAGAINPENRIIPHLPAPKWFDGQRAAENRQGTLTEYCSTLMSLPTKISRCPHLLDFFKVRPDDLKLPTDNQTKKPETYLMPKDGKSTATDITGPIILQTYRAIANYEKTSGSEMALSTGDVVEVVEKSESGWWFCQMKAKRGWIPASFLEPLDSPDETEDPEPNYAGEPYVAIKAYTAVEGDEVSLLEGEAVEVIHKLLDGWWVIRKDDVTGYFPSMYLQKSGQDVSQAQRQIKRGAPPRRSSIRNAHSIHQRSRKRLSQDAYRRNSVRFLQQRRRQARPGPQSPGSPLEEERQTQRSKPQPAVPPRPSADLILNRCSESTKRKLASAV
Active calls of the source: *; ? = inconclusive; . = no result shown; [ ] = dose if it differs, or a comment.

SMILES	dFosB activator	Efa HMGR inh	14-3-3 Bad inh	p47phox inh
O=c1c2c(-c3ccccc3)csc2nc2c3ccccc3c(NCCN3CCOCC3)nn12	-202	1	43	74*
Cc1cc(C)n2c(=S)[nH]nc2n1	6	0	30	40*
Nc1cccc2c1C(=O)N(C(=O)c1ccco1)C2=O	-5	.	-1	-10
CCN1C(=O)C(c2ccc(O)cc2)(c2ccc(O)cc2)c2ccccc21	2	-3	94*	-16
O=C(CCN1C(=O)/C(=C/c2ccccc2Cl)SC1=S)NCCc1ccc(O)cc1	23*	.	.	.
Cc1nc2ccc3nc(NC(=O)c4ccc5c(c4)OCCO5)sc3c2s1	173*	-3	.	-26
Nc1nc(C2C(=O)CCCC2=O)cs1	-5	-5	71*	-93
O=C(CN1CCCCC1)N/N=C/c1cc2ccccc2nc1Cl	-19	0	-6	-6
CCc1nc(N)nc(N)c1-c1ccc(Cl)cc1	0	15*	-3	-6
Cc1cccc(NC2=NCC(=O)N2Cc2ccccc2)c1	-15	-11	30	-4
COc1ccccc1C(=O)Nc1ccc2oc(-c3ccc(F)cc3)nc2c1	-10	-10	59	28
O=C(Nc1ccccc1)Nc1ccc2ocnc2c1	4	18*	-3	-3
C=CCOc1ccc(Br)cc1CNC(C)(C)CO	1	-2	0	-11
C/C(=N/NC(=O)CN1CCN(Cc2ccccc2Cl)CC1)c1ccncc1	-4	-3	-3	0
Oc1ccc(C2=Nn3c(nnc3-c3ccco3)SC2)cc1O	4	12*	10	-18
CCCN(CCO)Cc1ccc(Br)cc1	-5	4	84*	-11
CC(=O)c1sc(NC(=O)c2cccc(C)c2)nc1C	-26	-1	0	-5
O=C(Cn1nc(C(=O)O)c2ccccc2c1=O)Nc1ccc2c(c1)C(=O)c1ccccc1C2=O	.	.	80*	-10
COc1ccc(C(=O)N2C(=S)NC(=O)/C2=C\c2ccc(C)cc2)cc1	11	-3	84*[fluorescence artefact?]	-136
CC(=O)NC(=S)Nc1ccccc1C(=O)NC1CCCCC1	-3	-5	-21	-8
COc1c(/C=N/NS(=O)(=O)c2ccc(C)cc2)c(CCN(C)C(C)=O)cc2c1OCO2	-9	.	0	-1
O=c1cc(-c2ccc(O)cc2)oc2cc(O[C@@H]3O[C@H](CO)[C@@H](O)[C@H](O)[C@H]3O[C@@H]3OC[C@](O)(CO)[C@H]3O)cc(O)c12	-13	-6	-14	7
CCOC(=O)C1CCCN(Cc2ccccc2C)C1 (stereo not drawn)	8	-5	76*	9
Cc1cccc(C)c1N1CCN(C(=O)N2CCCCC2)CC1	-3	14*	-10	2
CS(=O)(=O)N1CCc2cc(S(=O)(=O)N3CCCCC3)ccc21	3	16*	-11	-1
SMILES	dFosB activator	Efa HMGR inh	14-3-3 Bad inh	p47phox inh
COc1ccc(N2C(=O)N3[C@H](c4ccc(Cl)cc4)[C@@H]4C(=O)N(C5CCCCC5)C(=O)[C@@H]4[C@]3(C)C2=O)cc1	0	.	.	.
Cc1ccc2nc(/C(C#N)=C\c3ccc(N4CCCCC4)c([N+](=O)[O-])c3)[nH]c2c1	-10	-6	87*[fluorescence artefact?]	10
COc1cccc(NC(=O)CCCn2c(=S)[nH]c3ccccc3c2=O)c1	-11	-2	9	-7
O=C(NCCCn1ccnc1)c1cccc(S(=O)(=O)Nc2ccc(F)cc2)c1	4	.	.	.
COc1ccc(/C=N/Nc2nccnc2Cl)c(OC)c1	-4	18*	-4	-9
COc1cc(/C=C2\SC(=O)N(c3cccc(Cl)c3)C2=O)cc([N+](=O)[O-])c1O	-8	0	92*	-9
Cc1cccc(NC(=O)[C@H](Cc2c[nH]c3ccccc23)NC(=O)[C@@H]2Cc3ccccc3CN2)c1	22*	.	.	.
CCN(CC)CCOC(=O)c1ccc(N/C=C(/C#N)c2nc(-c3ccc(OC)cc3)cs2)cc1	?	.	-24	14
Cc1cc(C)n2nc(SC(C)C(=O)NC3CCCCC3C)nc2n1 (stereo not drawn)	-5	.	.	.
CC(=O)c1cccc(NC(=O)c2ccc(N(Cc3ccccc3C)S(C)(=O)=O)cc2)c1	-9	-5	-4	-16
Cc1ccc(NS(=O)(=O)c2ccc3c(c2)NC(=O)CCS3)c(Cl)c1	-8	.	.	.
Cc1[nH]n(-c2ccccc2)c(=S)c1C=Nc1cccc([N+](=O)[O-])c1	-11	4	-16	89*
COCCN1Cc2cc3cc(C)ccc3nc2SC1=Nc1ccc(OC)cc1	-9	-5	-6	-1
COc1cccc2sc(Nc3nc4ccc(NC(C)=O)cc4s3)nc12	35*	-8	80*[fluorescence artefact?]	-2
O=C(c1ccc(S(=O)(=O)N2CCOCC2)cc1)N(Cc1ccco1)Cc1cccs1	-8	0	0	-15
Cc1cccc(CN2CCN(C(=O)CCl)CC2)c1	1	-4	20	-8
